Values joined by “and” are separate entries in the source; they are usually repeats but may differ in a detail not shown here. Equal values may be shown once. Records with an inconclusive call do not appear. Active and inactive are the calls of the source. Calls follow the shape of the dose curve; as a rule, active = well fitted inhibition curve with a large enough effect; inconclusive = small, poorly fitted or top-dose-only effect; inactive = flat fitted curve, though single readings scatter.

What all share (assay): qHTS profiling for inhibitors of Plasmodium falciparum proliferation (AID 504749); also: nearly all actives have a fitted effect of over 60% in size
Common to all, as to conditions: P. falciparum in erythrocytes, SYBR Green DNA, 72 h; series mostly up to 28.7 µM

The test system of one experiment is N140. Summed up: (§1)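 Parasite proliferation within erythrocytes, 72 h exposure. Endpoint: SYBR Green I fluorescence after overnight lysis at room temperature. Controls: 0.29 uM artemisinin, DMSO.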
In the next experiment the test system is P93_24. Summed up:
as §1

The test system of a further experiment is P94_40. The gist of the method:
as §1

For another experiment, the system named is PAD. The gist of the method: as §1
The subject of another experiment is PC15. Summed up:
as §1

The test system of another experiment is PC26. The gist of the method:
as §1

The subject of a further experiment is PC49. Summed up:
as §1

The next experiment deals with SC27B. Summed up: as §1
The test system of another experiment is TAB109. Summed up: as §1
A further experiment has as its system TAB113. The gist of the method: as §1
Potency is read from the fitted curve at half-maximal effect.

Regarding `CC1(C)[C@@H](O)CC[C@]2(C)[C@H]3C(=O)C=C4[C@@H]5C[C@@](C)(C(=O)O)CC[C@]5(C)CC[C@@]4(C)[C@]3(C)CC[C@@H]12`, the Potency entry in the experiment on N140, with P93_24, with P94_40, in the experiment with PAD, in the experiment on PC15 and with PC26 was “inactive” throughout. The Potency result in the experiment with PC49, with SC27B, in the experiment on TAB109 and in the experiment on TAB113 was “inactive” in each case.

With `COc1cc(/C=C/C(=O)CC(=O)/C=C/c2ccc(O)c(OC)c2)ccc1O`, the Potency in the experiment with PC26 was 9.53 µM (active). Moreover, in the experiment on PC49, the Potency entry is “inactive”.

In the case of `CCOc1ccc2nc(S(N)(=O)=O)sc2c1`, the Potency entry with N140, in the experiment with PAD, in the experiment on PC26, with PC49, with SC27B and in the experiment on TAB109 was “inactive” throughout. The Potency result with TAB113 was “inactive”.

In the case of `CC(=O)[C@]1(O)Cc2c(O)c3c(c(O)c2[C@@H](O[C@H]2C[C@H](N)[C@H](O)[C@H](C)O2)C1)C(=O)c1c(O)cccc1C3=O`, the Potency in the experiment on N140 was 10 µM (active); in the experiment with P93_24, 7.94 µM (active); with P94_40, 10 µM (active); with PAD, 12.6 µM (active); in the experiment on PC15, 7.94 µM (active); in the experiment on PC49, 8.91 µM (active). In addition, the Potency with SC27B is 12.6 µM (active); with TAB109, 7.08 µM (active); with TAB113 it was 7.08 µM (active).

Regarding `COc1cc(/C=C/C(=O)N2CCN(CC(=O)N3CCCC3)CC2)cc(OC)c1OC`, the Potency entry with P94_40, in the experiment on PC15, in the experiment on PC49, in the experiment on SC27B, in the experiment with TAB109 and with TAB113 was “inactive” in each case.

As for `CCCCC[C@H](O)/C=C/[C@@H]1[C@@H](C/C=C\CCCC(=O)O)[C@@H](O)C[C@H]1O`, the Potency result in the experiment with N140, in the experiment on P93_24, in the experiment on P94_40, in the experiment on PAD, in the experiment with PC15 and in the experiment with PC49 was “inactive” each time. In addition, the Potency entry in the experiment on SC27B, in the experiment with TAB109 and in the experiment with TAB113 was “inactive” throughout.

As to `O=C(O)c1cc(O)c(O)c(O)c1`, the Potency result with P94_40, in the experiment with PAD, in the experiment with PC15, with PC26, in the experiment with PC49 and in the experiment with SC27B was “inactive” in each case. For the same molecule, in the experiment with TAB109, the Potency entry was “inactive”.

For `CN1[C@@H](CC(=O)c2ccccc2)CCC[C@H]1C[C@H](O)c1ccccc1`, the Potency was 17.8 µM (active) with N140, 11.2 µM (active) in the experiment with P94_40 and 7.08 µM (active) with PC49.

For `CN(C)c1ccc(C(=C2C=CC(=[N+](C)C)C=C2)c2ccccc2)cc1`, the values for the Potency in the experiment on P93_24 and with TAB109 were 10 µM (active) and 12.6 µM (active), respectively. Moreover, the Potency result in the experiment with PC49 and with SC27B was “inactive” in each case.

For `CCCCCCCCCCCC(=O)[O][Sn]([CH2]CCC)([CH2]CCC)[O]C(=O)CCCCCCCCCCC`, the Potency result in the experiment on N140, in the experiment on P93_24, with P94_40, with PAD, with PC15 and with PC49 was “inactive” each time. Also, the Potency result with SC27B, in the experiment on TAB109 and with TAB113 was “inactive” throughout.

For the molecule `CN1[C@@H]2CC[C@H]1CC(OC(=O)C(CO)c1ccccc1)C2` (stereo not given in full), the Potency entry in the experiment with N140, in the experiment on P93_24, with P94_40, in the experiment on PAD, in the experiment on PC15 and with PC26 was “inactive” in each case. For the same molecule, the Potency result in the experiment with PC49, in the experiment with SC27B, in the experiment on TAB109 and in the experiment with TAB113 was “inactive” in each case.

For `CN1[C@@H]2CC[C@H]1CC(OC(c1ccccc1)c1ccccc1)C2` (stereo not given in full), the Potency with P94_40 was 10 µM (active); in the experiment with PAD it was 11.2 µM (active); in the experiment on PC15, 10 µM (active); in the experiment with PC49 it was 3.55 µM (active) and 1.41 µM (active). Moreover, in the experiment with SC27B, the Potency result was “inactive”.

Turning to `CC1OC1P(=O)(O)O` (stereo not given), the Potency entry in the experiment on N140, in the experiment with P93_24, in the experiment on P94_40, with PAD, with PC15 and with PC26 was “inactive” each time. Moreover, the Potency result with PC49, in the experiment with SC27B and with TAB113 was “inactive” throughout.

Regarding `NC(=O)C(c1ccccc1)(c1ccccc1)[C@@H]1CCN(CCc2ccc3c(c2)CCO3)C1`, in the experiment on PAD, the Potency entry was “inactive”.

As to `Cc1nc2ccccc2n1Cc1ccc(Cl)cc1`, the Potency entry in the experiment on P93_24, with P94_40, in the experiment on PAD, with PC15, in the experiment with PC26 and with PC49 was “inactive” in each case. The Potency result in the experiment on SC27B, with TAB109 and in the experiment on TAB113 was “inactive” in each case.

As to `CCCCCCCCCCCCCCCCCC(=O)O`, the Potency entry with N140, in the experiment on P93_24, in the experiment on P94_40, with PAD, in the experiment on PC15 and in the experiment on PC26 was “inactive” in each case. Moreover, the Potency result in the experiment on PC49, in the experiment with SC27B and in the experiment with TAB113 was “inactive” throughout.

As for `c1ccc2sc(SN3CCOCC3)nc2c1`, the Potency entry in the experiment with P94_40, in the experiment on PC15, with PC26, in the experiment on PC49, in the experiment on SC27B and in the experiment on TAB113 was “inactive” each time.

For the molecule `COc1ccc(/C=C/C(=O)Nc2ccccc2C(=O)O)cc1OC`, the Potency entry in the experiment with N140, in the experiment on P93_24, in the experiment on P94_40, in the experiment with PAD, with PC26 and in the experiment with PC49 was “inactive” throughout. Further, the Potency entry in the experiment with SC27B, in the experiment on TAB109 and with TAB113 was “inactive” throughout.

Regarding `N=c1ccn2c(n1)O[C@H]1[C@H](O)[C@@H](CO)O[C@H]12`, the Potency entry in the experiment on N140, with P93_24, in the experiment on PAD, in the experiment on PC15, in the experiment on PC26 and with PC49 was “inactive” in each case. For the same molecule, the Potency entry in the experiment on SC27B, with TAB109 and in the experiment with TAB113 was “inactive” throughout.

In the case of `C=CCN1C(=O)C(CC(C)C)NC1=S` (stereo not given), the Potency result in the experiment on N140, with P93_24, with P94_40, in the experiment with PAD, with PC15 and in the experiment with PC26 was “inactive” each time. For the same molecule, the Potency entry with PC49, with SC27B, with TAB109 and in the experiment on TAB113 was “inactive” in each case.

As to `CCCC(=O)OC[C@@H](OC(=O)CCC)[C@@H](OC(=O)CCC)[C@H](Cn1c2nc(=O)[nH]c(=O)c-2nc2cc(C)c(C)cc21)OC(=O)CCC`, the Potency result in the experiment on PC15, in the experiment with PC26 and with PC49 was “inactive” each time.

For the molecule `Cc1cc(O)c2ccccc2c1O`, the Potency result in the experiment with N140, in the experiment on P93_24, with P94_40, in the experiment with PAD, in the experiment with PC15 and in the experiment with PC49 was “inactive” throughout. In addition, the Potency entry in the experiment with SC27B, in the experiment with TAB109 and in the experiment on TAB113 was “inactive” each time.

As to `C=CCCCCCCCCC(=O)O`, the Potency result in the experiment on N140, in the experiment on P93_24, with P94_40, in the experiment with PAD, in the experiment on PC15 and in the experiment with PC26 was “inactive” each time. Also, the Potency entry with PC49, in the experiment with SC27B, in the experiment on TAB109 and with TAB113 was “inactive” each time.

For the origin of these results see PubChem BioAssay (NCATS).
